Hit rate of the full screen: of about 1,600 compounds, about 65 (4%) were called active. These entries were drawn from the full list. Unmarked numbers belong to inactive results. Cut-off read from the data, not from the text of the source: active = inhibition above about 37%; inactive = the rest.

The test in a line: DNA intercalator displacement agents – biochemical, FID fluorescence, triplicate, artefact control for HCV NS3 helicase inhibitor project (AID 1945).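 Note: 0% = vehicle and 100% = reference compound; higher means more displacement of ethidium bromide from the DNA hairpin.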 Particulars: DNA fluorescent intercalator displacement, at 7.9 µM, hits give high values.
`CC(=O)Oc1cccc(N2C(=O)CC(Nc3ccc(N4CCOCC4)cc3)C2=O)c1` (stereo not given): the inhibition is -9.25%.
Under `Cc1ccc(OCC(=O)c2cc(C)n(Cc3ccco3)c2C)c([N+](=O)[O-])n1` stands -9.01%.
Under `COCCNC(=O)Nc1ccc2nc(-c3ccco3)c(-c3ccco3)nc2c1` stands 18.2%; under `Cc1ccc(SC(CC(=O)c2ccc(C(C)(C)C)cc2)C(=O)O)cc1` (stereo not given), -10.2%; under `Cc1occc1C(=O)N/N=C/c1ccc(-c2cccc([N+](=O)[O-])c2)o1`, 1.25%.
As for `Cc1ccc(/C=C/C(=O)Nc2ccc([N+](=O)[O-])c(NC(=O)/C=C/c3ccc(C)o3)c2)o1`, the inhibition was 33.4%.
Under `O=c1nc2s/c(=C\c3ccco3)c(=O)n2nc1Cc1ccccc1` stands 7.7%; under `Clc1ccccc1CSc1nnc(-c2ccco2)c(-c2ccco2)n1`, 72.2% (active).
As for `CCOc1ccc(C2C3=C(CCCC3=O)N(CC(=O)O)C3=C2C(=O)CCC3)cc1`, the inhibition is 7.44%.
Turning to `COc1ccc(NC(=O)CSc2ccc(-c3ccco3)nn2)c(OC)c1`, the inhibition is 0.58%.
As for `COc1cc(C2C(C(=O)c3ccco3)=C(O)C(=O)N2c2cc(C)on2)ccc1OCc1ccccc1` (stereo not given), the inhibition is -1.69%.
Under `O=C1N/C(=C/c2cccn2-c2ccccc2)C(=O)N1c1cccc(Cl)c1` stands 12.2%; under `CC(=O)Nc1ccc(Nc2c3ccccc3nc3ccccc23)cc1`, 79.8% (active).
In the case of `Cc1ccc(C2Nc3cccc4cccc(c34)N2)cc1`, the inhibition is 17.1%.
For the molecule `COc1ccccc1C1/C(=C(/O)c2ccc(OC(C)C)cc2)C(=O)C(=O)N1c1cc(C)on1` (stereo not given), the inhibition was -26.4%.
For `COc1cccc(C(=O)CC(=O)C(=O)Nc2ccc([N+](=O)[O-])cc2C)c1`, the inhibition is 2.14%.
On to `NS(=O)(=O)c1ccc(-c2ccc(/C=C3\SC(=O)NC3=O)o2)cc1`, for which the inhibition was 1.16%.
Under `O=[N+]([O-])c1cc(Cl)cc(/C=N/NC(=S)Nc2cc(S(=O)(=O)N3CCOCC3)ccc2Cl)c1O` stands -2.03%.
On to `O=C1C=CC(=O)N1c1ccc(N2CCCCC2)cc1`, for which the inhibition is 17%.
Under `CC(C)c1ccc(C2C(C(=O)c3ccco3)=C(O)C(=O)N2CC2CCCO2)cc1` (stereo not given) stands -21.9%; under `COc1ccc(OCC(=O)Nc2nnc(-c3ccco3)s2)cc1`, -1.45%.
`c1ccc(CSc2nnc(-c3ccco3)c(-c3ccco3)n2)cc1`: the inhibition is 32.8%.
The value for `CCOC(=O)c1c(-c2ccccc2)oc2cc(Br)c(O)c(C=O)c12` was 85% (active); that for `Nc1ccc2nc3c(=O)[nH]c(=S)[nH]c3nc2c1` was -8.12%; that for `CC(=O)C1=C(O)C(=O)N(c2ccc(Br)cc2)C1c1ccc([N+](=O)[O-])cc1` (stereo not given) was -11.1%.
Regarding `Cc1cccc(NC(=O)c2sc3nc4c(c(-c5ccco5)c3c2N)CCC4)c1`, the inhibition is -11.3%.
For the molecule `CCOC(=O)c1ccccc1N1C(=O)C2Sc3[nH]c(=O)sc3C(/C=C/c3ccccc3)C2C1=O` (stereo not given), the inhibition was -46.6%.
Under `Cc1[nH]n(C(N)=S)c(=O)c1N=Nc1ccc(Cl)cc1Cl` stands -8.84%; under `CNS(=O)(=O)c1cccc(C(=O)NC2CCCc3ccccc32)c1` (stereo not given), -7.17%.
The value for `O=c1[nH]c(/C=C\c2cccc(C(F)(F)F)c2)nc(O)c1[N+](=O)[O-]` was -2.48%; that for `COc1ccccc1N1CCN(C(=O)CCS(=O)(=O)c2ccc3c(c2)NC(=O)C(C)S3)CC1` (stereo not given) was -36.4%.
Regarding `COc1cccc(CNC(=O)c2nnn(CC(=O)Nc3cc(Cl)ccc3C)c2N)c1`, the inhibition is 9.61%.
Consider `Cc1cc(N2C(=O)C(O)=C(C(=O)c3ccc(C)o3)C2c2ccc(OCc3ccccc3)cc2)no1` (stereo not given), for which the inhibition was -15.8%.
Under `O=C(CCCN1C(=O)/C(=C\c2ccco2)SC1=S)Nc1cccc2ccccc12` stands 6.79%.
The value for `Cc1ccc(C)c(-n2c(SCC(=O)O)nc3sc4c(c3c2=O)CCCC4)c1` was -27.8%; that for `O=C(CCl)NNc1cccc(Cl)n1` was 11.2%; that for `CC(Oc1ccccc1)C(=O)Nc1oc(-c2ccco2)c(-c2ccco2)c1C#N` (stereo not given) was 13.9%.
For the molecule `CCSc1nsc(NC(=O)Nc2cccc(C(C)=O)c2)n1`, the inhibition was 8.36%.
Take `Cc1cc(O)c(C(=O)/C=C/c2c(F)c(F)c(F)c(F)c2F)c(=O)o1`: the inhibition was 3.73%.
With `COc1cc(C2CC(=O)N3CN(Cc4ccccc4)CSC3=C2C#N)ccc1OCc1ccccc1` (stereo not given), the inhibition is -15.9%.
The value for `CS(=O)(=O)c1ccc2c(c1)SC1=NC(=O)/C(=C/c3ccco3)C(=N)N12` was -2.29%; that for `Cc1ccc(C(CC(=O)O)Nc2nc(N3CCCCC3)nc(N3CCCCC3)n2)cc1` (stereo not given) was -62.5%; that for `CCOC(=O)C1=C(O)/C(=C/c2cc(C)n(-c3ccccc3)c2C)N=C1C` was -10.6%.
Under `CSc1c(SCc2ccccc2)cnn(Cc2ccccc2)c1=O` stands -16.1%; under `CS/C(=C\C(=O)c1ccco1)Nc1ccccc1Cl`, -4.94%; under `O=C1NN(c2ccccc2)C(=O)/C1=C/c1ccc(-c2cccc(C(=O)O)c2)o1`, -0.74%.
Under `Cc1ccc(-c2nn(-c3ccccc3)cc2/C=C2\SC(=S)N(CCCCCC(=O)O)C2=O)o1` stands 9.08%.
With `CCOC(=O)c1nnn(-c2nc(OC)nc(N(C)C)n2)c1-c1ccccc1`, the inhibition was -39.7%.
With `COc1ccc(/C=C/C(=O)c2cc(Br)ccc(=O)c2O)cc1`, the inhibition is 16.2%.
The value for `N#C/C=C(/c1ccc(F)cc1)N1CCOCC1` was 14%; that for `O=C(N/N=C/c1ccco1)c1csc2c1CCCC2` was -7.05%.
The value for `CC1=NN(c2ccc(Cl)c(C(=O)O)c2)C(=O)/C1=C/c1ccc(-c2ccccc2[N+](=O)[O-])o1` was 15.8%; that for `Cc1cc(C)c2nc(-c3ccco3)cc(C(=O)O)c2c1` was -5.42%.
Regarding `Cc1nn2c(c1-c1ccccc1)N=C(c1ccco1)CC2c1ccccc1` (stereo not given), the inhibition is -5.96%.
Regarding `COc1cc(/C=C2/C(=O)NN(c3cccc(Cl)c3)C2=O)cc(Br)c1O`, the inhibition was 8.6%.

The values are drawn from PubChem BioAssay AID1945 (The Scripps Research Institute Molecular Screening Center, 2009).
